Among all 5,500 compounds or so, about 2,000 (36%) were called active. Roughly 18% stayed inconclusive and do not appear here. Rule as the data show it: active = normalized growth mostly below about 0.91 (no sharp cut-off); inconclusive = no clear call, values can overlap the other calls; inactive = mostly above about 0.92. The list shows a part of the results.
Experiment: chemical genetic growth profiling, strain panel (AID 1159580);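 also: tested at 20 µM; growth read once vehicle control cultures reached saturation at 30 °C; 1 = growth at the plate median or of vehicle wells; lower values mean less growth of the strain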
Settings: growth OD

Measured: normalized growth

CS(=O)(=O)c1ccc(C2=C(c3ccccc3)C(=O)OC2)cc1
inactive: S. cerevisiae deletion strains, locus YJR066W, strain TOR1, hits give low values 0.97 | S. cerevisiae deletion strains, locus YJR075W, strain HOC1, hits give low values 0.992 | S. cerevisiae deletion strains, locus YKL009W, strain mrt4, hits give low values 0.949 | S. cerevisiae deletion strains, locus YKL068W, hits give low values 0.983 | S. cerevisiae deletion strains, locus YKL085W, strain MDH1 (second series), hits give low values 0.979 | S. cerevisiae deletion strains, locus YKL085W, strain MDH1, hits give low values 0.979 | S. cerevisiae deletion strains, locus YKL160W, strain elf1, hits give low values 0.988 | S. cerevisiae deletion strains, locus YKL190W, strain CNB1, hits give low values 0.98 | S. cerevisiae deletion strains, locus YKR001C, strain vps1, hits give low values 0.987 | S. cerevisiae deletion strains, locus YKR026C, strain gcn3, hits give low values 0.983 | S. cerevisiae deletion strains, locus YKR091W, strain srl3, hits give low values 0.961 | S. cerevisiae deletion strains, locus YLL001W, strain dnm1, hits give low values 0.999 | S. cerevisiae deletion strains, locus YLL026W, hits give low values 0.985 | S. cerevisiae deletion strains, locus YLL041C, strain sdh2, hits give low values 0.994 | S. cerevisiae deletion strains, locus YLR027C, strain aat2, hits give low values 0.978 | S. cerevisiae deletion strains, locus YLR039C, strain RIC1, hits give low values 0.951 | S. cerevisiae deletion strains, locus YLR058C, strain SHM2, hits give low values 1 | S. cerevisiae deletion strains, locus YLR102C, strain apc9, hits give low values 0.992 | S. cerevisiae deletion strains, locus YLR113W, strain HOG1, hits give low values 1.01 | S. cerevisiae deletion strains, locus YLR221C, strain rsa3, hits give low values 0.974 | S. cerevisiae deletion strains, locus YLR258W, strain gsy2, hits give low values 0.988 | S. cerevisiae deletion strains, locus YLR262C, strain YPT6 (second series), hits give low values 0.96 | S. cerevisiae deletion strains, locus YLR262C, strain YPT6, hits give low values 0.965 | S. cerevisiae deletion strains, locus YLR268W, strain sec22, hits give low values 0.971 | S. cerevisiae deletion strains, locus YLR320W, strain mms22, hits give low values 0.991 | S. cerevisiae deletion strains, locus YLR330W, strain CHS5, hits give low values 0.986 | S. cerevisiae deletion strains, locus YLR342W, strain FKS1 (second series), hits give low values 1.01 | S. cerevisiae deletion strains, locus YLR342W, strain FKS1, hits give low values 0.966 | S. cerevisiae deletion strains, locus YLR357W, strain rsc2, hits give low values 0.955 | S. cerevisiae deletion strains, locus YLR370C, strain arc18, hits give low values 0.971 | S. cerevisiae deletion strains, locus YLR371W, strain rom2, hits give low values 0.981 | S. cerevisiae deletion strains, locus YLR384C, strain iki3, hits give low values 0.992 | S. cerevisiae deletion strains, locus YLR418C, strain cdc73, hits give low values 0.987 | S. cerevisiae deletion strains, locus YML016C, strain PPZ1, hits give low values 1 | S. cerevisiae deletion strains, locus YML032C, strain rad52, hits give low values 0.97 | S. cerevisiae deletion strains, locus YML120C, strain ndi1, hits give low values 0.959 | S. cerevisiae deletion strains, locus YML124C, strain tub3, hits give low values 0.989 | S. cerevisiae deletion strains, locus YMR058W, strain fet3, hits give low values 0.978 | S. cerevisiae deletion strains, locus YMR078C, strain ctf18, hits give low values 0.985 | S. cerevisiae deletion strains, locus YMR125W, strain sto1, hits give low values 0.961 | S. cerevisiae deletion strains, locus YMR129W, hits give low values 0.988 | S. cerevisiae deletion strains, locus YMR205C, strain PFK2, hits give low values 0.986 | S. cerevisiae deletion strains, locus YMR223W, strain ubp8, hits give low values 0.982 | S. cerevisiae deletion strains, locus YMR231W, strain pep5, hits give low values 0.992 | S. cerevisiae deletion strains, locus YMR263W, strain SAP30, hits give low values 0.958 | S. cerevisiae deletion strains, locus YMR307W, strain GAS1, hits give low values 0.998 | S. cerevisiae deletion strains, locus YNL067W, strain RPL9B, hits give low values 0.953 | S. cerevisiae deletion strains, locus YNL071W, strain lat1, hits give low values 0.979 | S. cerevisiae deletion strains, locus YNL128W, strain TEP1, hits give low values 0.985 | S. cerevisiae deletion strains, locus YNL153C, strain GIM3, hits give low values 0.994 | S. cerevisiae deletion strains, locus YNL183C, strain NPR1, hits give low values 0.984 | S. cerevisiae deletion strains, locus YNL209W, strain ssb2, hits give low values 0.951 | S. cerevisiae deletion strains, locus YNL233W, strain BNI4, hits give low values 0.992 | S. cerevisiae deletion strains, locus YNL248C, strain rpa49, hits give low values 0.965 | S. cerevisiae deletion strains, locus YNL250W, strain rad50, hits give low values 0.995 | S. cerevisiae deletion strains, locus YNL271C, strain bni1, hits give low values 0.971 | S. cerevisiae deletion strains, locus YNL298W, strain CLA4, hits give low values 0.99 | S. cerevisiae deletion strains, locus YNL307C, strain MCK1, hits give low values 0.986 | S. cerevisiae deletion strains, locus YNL322C, strain KRE1 (second series), hits give low values 0.97 | S. cerevisiae deletion strains, locus YNL322C, strain KRE1, hits give low values 0.994 | S. cerevisiae deletion strains, locus YNR049C, strain mso1, hits give low values 0.964 | S. cerevisiae deletion strains, locus YNR052C, strain pop2, hits give low values 0.975 | S. cerevisiae deletion strains, locus YOL006C, strain TOP1, hits give low values 0.91 | S. cerevisiae deletion strains, locus YOL012C, strain htz1 1.22 | S. cerevisiae deletion strains, locus YOL147C, strain pex11, hits give low values 0.995 | S. cerevisiae deletion strains, locus YOR001W, strain rrp6, hits give low values 0.979 | S. cerevisiae deletion strains, locus YOR061W, strain CKA2, hits give low values 1 | S. cerevisiae deletion strains, locus YOR069W, strain VPS5, hits give low values 1 | S. cerevisiae deletion strains, locus YOR070C, strain gyp1, hits give low values 0.977 | S. cerevisiae deletion strains, locus YOR080W, strain dia2, hits give low values 0.962 | S. cerevisiae deletion strains, locus YOR083W, strain WHI5, hits give low values 0.975 | S. cerevisiae deletion strains, locus YOR106W, strain vam3, hits give low values 0.968 | S. cerevisiae deletion strains, locus YOR136W, strain idh2, hits give low values 0.992 | S. cerevisiae deletion strains, locus YOR144C, strain elg1, hits give low values 0.975 | S. cerevisiae deletion strains, locus YOR184W, strain ser1, hits give low values 0.975 | S. cerevisiae deletion strains, locus YOR231W, strain MKK1, hits give low values 1.03 | S. cerevisiae deletion strains, locus YOR265W, strain rbl2, hits give low values 0.973 | S. cerevisiae deletion strains, locus YOR270C, strain vph1, hits give low values 0.933 | S. cerevisiae deletion strains, locus YOR290C, strain snf2, hits give low values 0.972 | S. cerevisiae deletion strains, locus YOR316C, strain cot1, hits give low values 0.987 | S. cerevisiae deletion strains, locus YPL051W, strain arl3, hits give low values 0.986 | S. cerevisiae deletion strains, locus YPL055C, strain LGE1, hits give low values 0.957 | S. cerevisiae deletion strains, locus YPL078C, strain atp4, hits give low values 0.986 | S. cerevisiae deletion strains, locus YPL106C, strain sse1, hits give low values 0.942 | S. cerevisiae deletion strains, locus YPL240C, strain hsp82, hits give low values 0.969 | S. cerevisiae deletion strains, locus YPL241C, strain CIN2, hits give low values 0.994 | S. cerevisiae deletion strains, locus YPL256C, strain CLN2, hits give low values 1.06 | S. cerevisiae deletion strains, locus YPR141C, strain kar3, hits give low values 0.98 | S. cerevisiae deletion strains, locus YPR163C, strain tif3, hits give low values 0.989 | S. cerevisiae deletion strains, locus YPR167C, strain met16, hits give low values 0.978 | S. cerevisiae deletion strains, strain wtn01, hits give low values 0.985 | S. cerevisiae strains, strain wild type, hits give low values 0.989

— PubChem BioAssay AID1159580 (chemical genetic matrix, 2015)
